Experimental data reported in the supplement of paper PMC6555819.

Columns and labels:
Assay in all cases: PBM binding z-score (relative to random genomic background probes); higher = stronger binding; sequences stand for … in GC…GCGATTGACAGCGTAGAATGAAGG
[1] = system: RARb homodimer (NR concentration 270 nM)
Method in brief: (§1)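 Scanned fluorescence from custom Agilent 4×180K protein-binding microarrays was regression-normalized. Binding z-scores use random background probes as reference. Ligand-free nuclear receptor dimers were incubated on the arrays for 1 h and detected with antibodies against each partner (one per run).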

[2] = system: RARg:RXRa (NR concentration 270 nM, RXRa partner concentration 90 nM)
Method in brief: as §1

[3] = system: RARg homodimer (NR concentration 270 nM)
Method in brief: as §1

[4] = system: RXRa DBDmut IVT, anti-RXR (DBD mutation: RXRa K156A/R161A, NR concentration 90 nM)
Method in brief: as §1

[5] = system: RXRa homodimer (NR concentration 180 nM)
Method in brief: as §1

[6] = system: THRa:RXRa (NR concentration 90 nM, RXRa partner concentration 90 nM)
Method in brief: as §1

[7] = system: THRa homodimer (NR concentration 90 nM)
Method in brief: as §1

[8] = system: VDR homodimer (NR concentration 270 nM)
Method in brief: as §1

Sequence	PBM binding z-score [1]	PBM binding z-score [2]	PBM binding z-score [3]	PBM binding z-score [4]	PBM binding z-score [5]	PBM binding z-score [6]	PBM binding z-score [7]	PBM binding z-score [8]
AGCTCTAGGTAACAAGTTCAGTGAAAGAGAGGAC	1.92	1.12	1.23	0.916	0.551	1.49	0.681	2.64
AGAATGAGGTTACTAAGATCAGGGAATTGCGGTC	1.12	1.25	1.15	1.43	1.98	2.28	0.919	0.836
ACTATTAGTTAAGACGAGGGCAACCGATAGGTTG	1.34	0.59	0.902	0.459	0.55	1.85	0.204	0.991
ATCTCTAGGTAACCCAGTTCAGTGAATGCCGAAC	0.825	0.714	0.439	0.564	0.828	1.45	0.872	1.39
TCTAGCAGGGCAGAGGGTCACTCAAGAGGTACGG	2.89	3.12	2.36	-0.00739	2.68	1.6	-0.329	0.66
GCGACTGGGGCAAAGCAGGTTACCGTAAGGTTGG	1.14	0.477	0.183	-0.47	0.234	3.15	-0.142	-0.434
GCAGACAGGTGAAACGCAGGTAACTCATGGTGGC	0.0324	0.941	0.44	-0.582	0.943	1	-0.808	-0.818
CATCCAAGGTCAGCAGGTCAGTGAAAGCGACGTG	5.04	6.2	7.09	2.7	6.07	3.89	2.76	2.18
CGTAAAAGTTCAACTAAGGTAACGTAAAGCACGC	3.88	5.28	6.11	4.41	4.42	5.35	1.75	3.84
GGAACGAGGGCAAAGTTGATATCATCTGTCGACG	1.26	2.14	1.97	2.81	1.96	1.32	0.0109	1.29
GCTTGTAGATCAAGGTTAAGAGAGACTAAGCTAA	0.148	0.263	0.22	-0.00641	0.438	1.2	-0.0888	-0.335
GCGACTGGGGCAAAGCTGGTTACCATAAGGTTGG	0.208	0.0391	0.0418	0.0315	-0.0119	0.398	-0.232	-0.208
CCTAGCAAGCCAATCTGGGTCACTCAAGGCTTGA	1.9	0.58	0.537	-0.0119	0.781	2.99	0.441	0.0159
GTACCAAGCTGAATAGGTCGTTGATGAGTAGGCG	0.0267	-0.0216	0.164	-0.0938	0.371	-0.0665	-0.873	-0.43
AGAATGAGGTTAATAAGATCAGGGAATTGCGGTC	0.992	1.32	1.09	1.16	1.82	2.04	0.762	0.247
AGAATCAGGTTATACGTAGATCAGGGAAGAAAGT	0.65	0.789	0.919	0.474	0.757	1.17	0.768	0.381
TAGCCTAGGTCATGGGCCGGTATACCACGCGAAC	3.04	4.1	4.58	-0.511	3.4	3.15	1.37	0.45
ACTAACGGGTCAACGAGGTTATAGCACGCGTATA	3.41	5.03	4.5	1.94	5.17	3.81	1.03	3.56
CAGACTGGGGCAAGGTTACCATAACGCACAGCCA	1.35	1.16	1.52	-0.141	1.34	1.41	0.328	0.0721
TTATATAGGTAAAAGGTGAAAGTCGGTGTGGTAA	1.62	2.08	0.991	0.197	2.87	1.77	0.486	0.445
CCGACTGGGGCATAAGCTTACCATAAGCCAGCCC	-0.773	-0.376	-0.313	0.074	-0.312	-0.645	-1.06	-0.947
CTCGAAAGGTTGGTTGAGGTGAGTATACGGATAA	1.12	0.599	0.684	0.251	0.502	4.42	1.82	0.513
TCTTGTAGCTCAGCAGGTTAAGAAAGCTGGCCAA	-0.305	-0.557	-0.799	-0.298	-0.011	-0.123	-0.926	-0.952
AGAATGAGGTTATTATGATCAGGGAATTGCGGTC	0.795	1.07	0.882	2.21	1.7	2.21	1.08	1.41
AATAGCAGGCCAAGTTTGGGTCACTCAAACAAAG	2.31	2.53	1.67	-0.564	0.964	2.63	0.748	0.388
GCTTGTTGGTCAGTAAAAGGTCACACACCGGTCG	5.37	5.53	4.67	0.545	5.16	3.5	2.15	1.68
GCTACTAGGTCAGGTTGGTCAGCTAACGGGTACG	2.98	2.63	3.84	0.551	1.24	1.85	1.16	0.983
TCATATAGGTAAAAGGTGAAAATCGGTGTGGTAA	1.58	2.04	0.775	1.69	3.08	1.56	0.242	0.627
